Measured values: PubChem BioAssay (NCI)
The panel holds about 79,000 compounds, 15% with a hit somewhere; the sample as a whole holds those more often. Unmarked numbers belong to inactive results. Active and inactive are the calls of the source. No stated cut-off is given here; in the data, active means growth inhibition above about 70%; inactive means the rest.

Test: NCI Yeast Anticancer Drug Screen. Data for the sgs1 mgt1 strain (AID 161);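 further: 0% = growth of cultures given vehicle only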
Settings: S. cerevisiae sgs1 mgt1 strain, at 50.0 µM, stronger effect = higher value
Procedure: Growth inhibition of yeast strains with defined genetic alterations is measured as a screen for potential anti-cancer activity. Selected strains with alterations in DNA damage repair or cell cycle control were exposed to compounds and growth inhibition was measured relative to vehicle treated controls. The strain used in this assay is sgs1 mgt1

Row | Compound | growth inhibition
1 | CC1CC(=O)N(N(C)C)C2(C#N)C(=O)N=C(N)C12C#N (stereo not given) | -16.1%
2 | COc1c2c(c3c(c1OC)c(=O)c1ccccc1n3C)OCO2 | 16.8%
3 | CC1CC2(OC2C)C(=O)OC2CCN(C)C/C=C(/COC(=O)C1(C)O)C2=O (stereo not given) | 20.9%
4 | COc1cc([C@H]2OC[C@@H]3C(c4cc(OC)c5c(c4)OCO5)OC[C@H]23)cc(OC)c1OC (stereo not given in full) | -26.9%
5 | C=C1CC2(C)CCC(OC(=O)C3(C)OC3C)C(C)(OC(C)=O)C2CC1=C(C)C (stereo not given) | 7.55%
6 | N/N=C(\C(=O)Nc1ccc([N+](=O)[O-])cc1)C(C1=Nc2cc([N+](=O)[O-])ccc2NC1)[N+](=O)[O-] (stereo not given) | 12.8%
7 | O=C(/C=C(\[O-])c1ccccc1)CCCCCCC(=O)/C=C(\[O-])c1ccccc1.O=C(/C=C(\[O-])c1ccccc1)CCCCCCC(=O)/C=C(\[O-])c1ccccc1.O=C(/C=C(\[O-])c1ccccc1)CCCCCCC(=O)/C=C(\[O-])c1ccccc1.[La+3].[La+3] | 5.5%
8 | C=C1C(=O)OC2CC(C)C3(O)CCC(=O)C3(C)CC12 (stereo not given) | -5.2%
9 | Cc1ccc(/C=C2/N=C(N/N=C\c3ccccc3)NC2=O)cc1 | -19.4%
10 | COc1ccc(/C=c2\[nH]c3nc(=O)c(N4CCOCC4)c(N)n3c2=O)cc1 | 1.6%
11 | CCCCCC(O)(CCCCC)CCCCCCCCC1=C(O)c2ccccc2C(=O)C1=O | -0.15%
12 | O=C(O)c1cn(C2CC2)c2cc(N3CCNCC3)c(F)cc2c1=O | -13.1%
13 | Cc1cc(S(=O)(=O)O)c(NC(=O)c2oc3cc(O)ccc3c(=O)c2C)cc1Cl | 3.9%
14 | C/C(=C\COc1cc(O)c2c(c1)C(=O)c1cc(C)cc(O)c1C2=O)CCC1OC1(C)C (stereo not given) | 4.55%
15 | CC1OC23CCCCC2C(C#N)(C#N)C1(C#N)C(=N)O3 (stereo not given) | -36%
16 | COC(=O)c1cc(C#N)[nH]c1-c1ccsc1 | -10.8%
17 | CC1=C(/C=C/C(C)=C/C=C/C(C)=C/C(=O)Nc2ccc(O)cc2)C(C)(C)CCC1 | -2.3%
18 | CC1OC(Oc2c(-c3cc(O)c(O)c(O)c3)oc3cc(O)cc(O)c3c2=O)C(O)C(O)C1O (stereo not given) | -8%
19 | N#CC1(C#N)N[C@@H](c2ccsc2)[C@H]2C(=O)N(c3ccccc3)C(=O)[C@H]21 | 3.75%
20 | CCCCCCCCCCCCC/C=C/[C@H]1[C@@H](C(=O)OC)N1S(=O)c1ccc(C)cc1 (stereo not given in full) | 1.25%

Row | Compound | growth inhibition
21 | CCCCCCSC[C@H](OC(C)=O)[C@@H](OC(C)=O)[C@@H](OC(C)=O)[C@@H](COC(C)=O)OC(C)=O | 2.65%
22 | COc1cc2c3cc1Oc1c(OC)c(OC)cc4c1C(Cc1ccc(O)c(c1)-c1cc(ccc1OC)CC3N(C)CC2)N(C)CC4 (stereo not given) | -2.15%
23 | CCC/C(Cl)=N/OC(=O)Nc1cccc(F)c1 | 90.8% (active)
24 | C=CC(COC(=O)C(C)(C)OC(C)=O)c1ccc(OC(=O)C(C)C)c(OC)c1 (stereo not given) | 20.4%
25 | O=C(Nc1cccc(NC(=O)C(=O)C2CCC3=C(Sc4ccccc4N3)C2=O)n1)C(=O)C1CCC2=C(Sc3ccccc3N2)C1=O (stereo not given) | 3%
26 | O=C(NC1=NC2C=CC([N+](=O)[O-])=CC2S1)C(=O)Nn1c(=S)[nH]c2ccccc2c1=O (stereo not given) | 20.2%
27 | N#C/C=C1\C=CC(O)C(O)C1OC1OC(CO)C(O)C(O)C1O (stereo not given) | 37.9%
28 | CC(=N/N=C/c1ccccn1)/C(C)=N/N=C(C)/C(C)=N/N=C(C)/C(C)=N/N=C(C)/C(C)=N\N=C\c1ccccn1 | 4.05%
29 | O=C1CC(c2ccccc2)NCCCCN2CC(CN1)C(C(O)c1ccccc1)C2=O (stereo not given) | -39.4%
30 | CO/C(N)=C(\C#N)N=Cc1ccc2ccccc2c1 | 13.6%
31 | COc1ccc(OC)c(N(CN2C(=O)CCC2C(=O)O)C(C)=O)c1 (stereo not given) | -13.3%
32 | CC(C)=CCc1cc(C2COc3cc4c(c(O)c3C2=O)C=CC(C)(C)O4)c(O)cc1O (stereo not given) | 92% (active)
33 | CCOc1cc2c(cc1O)C=C[C@@H]1[C@@H]2CC[C@]2(C)[C@@H](O)CC[C@@H]12 | 53.8%
34 | COc1ccc(-c2coc3c4c(ccc3c2=O)OCO4)cc1OC | 0.45%
35 | COc1ccc(N=C(C)C(C)=Nc2ccc(OC)cc2)cc1 | -15.1%
36 | CC1(C)S[C@H](CN)N[C@H]1C(=O)OC(c1ccccc1)c1ccccc1 | 5.25%
37 | COc1ccc2c(=O)c(-c3cc4c(cc3OC)OCO4)coc2c1 | -11.3%
38 | COc1ccc(CC2C(=O)NC(=O)NC2=O)cc1OCc1ccccc1 | -14.1%
39 | Cc1nc(-[n+]2nc(-c3ccccc3)nn2-c2ccccc2)sc1C | -18.9%
40 | CC12CCC(CC1)C(C)(C)O2 | -2.5%
